About 83,000 compounds went through this panel and 20% of them were active in at least one assay; those are over-represented in the sample as a whole.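 Treatment: one concentration, 48 hours, 96-well format. Scoring: percent growth, with anything below 10 considered active.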 Active and inactive are the calls of the source.
system: NCI-H322M lung; test: NCI-60 one-dose screen, 48 h (100 = growth as untreated, 0 = no growth, -100 = all killed); conditions: 10 µM unless noted

**Q.** Which growth does the source give for `Nc1ccc(S(=O)(=O)O)c2ccc(N=Nc3ccc(N=Nc4ccc(S(=O)(=O)O)cc4)c4ccccc34)c(O)c12` here?
**A.** 94.7% (inactive)

**Q.** `CSc1ccc(-c2n[nH]nc2-c2cc3ccccc3s2)cc1` was tested. Which growth did it give?
**A.** 73.9% (inactive)

**Q.** Which growth does the source give for `COc1ccc(C(=O)COc2ccc(/C=C3\COc4ccc(OC)cc4C3=O)cc2)cc1` here?
**A.** 96.1% (inactive)

**Q.** How did the growth turn out when `COc1cc(C=Nc2oc(-c3ccccc3)c(-c3ccccc3)c2C#N)cc(CN2CCCCC2)c1O` was run?
**A.** 99.6% (inactive)

**Q.** Which growth does the source give for `O=C1CC[C@H](c2ccc(O)c3c2C(=O)[C@@H]2O[C@@H]2C3=O)c2cccc(O)c21` here?
**A.** 98% (inactive)

**Q.** Which growth does the source give for `C#CC(F)(F)[C@]1(O)CC[C@H]2[C@@H]3CCC4=CC(=O)CCC4=C3[C@@H](c3ccc(C(C)=O)cc3)C[C@@]21C` here?
**A.** 96.7% (inactive)

**Q.** With `O=C(Cc1ccccc1Nc1c(Cl)cccc1Cl)NN1C(=O)/C(=C/c2ccc(Br)cc2)SC1=S` as the compound, how does the growth read?
**A.** 98.7% (inactive)

**Q.** How did the growth turn out when `Cc1nn(-c2cc(=O)[nH]c3ccccc23)c(N)c1C#N` was run?
**A.** 97% (inactive)

**Q.** How did the growth turn out when `CCn1c(Cc2ccccc2Nc2c(Cl)cccc2Cl)nnc1SCC(=O)NN1C(=O)/C(=C/c2cc(OC)c(O)c(OC)c2)SC1=S` was run?
**A.** 42.2% (inactive)

**Q.** For `Cc1cc(C)nc(SC2=C(Nc3cc(Cl)ccc3O)C(=O)N(Cc3ccccc3)C2=O)n1`, which growth is on record?
**A.** -32% [30 µM] (active)

**Q.** Which growth does the source give for `CCN(CC)c1ccc(/C=N\NC(=O)/C=C/C=C/c2ccc3c(c2)OCO3)c(O)c1` here?
**A.** 31.2% (inactive)

**Q.** How did the growth turn out when `N#Cc1cnn(-c2nc3c(Cl)cccc3s2)c1N` was run?
**A.** 95% (inactive)

**Q.** With `COc1ccc(S(=O)(=O)N2CC3(COC3)C2)cc1NC(=O)c1[nH]c(C)c2c1CCCCC2=O` as the compound, how does the growth read?
**A.** 56.3% (inactive)

**Q.** With `Cn1cc(C(=O)c2nc(-c3c[nH]c4ccc(F)cc34)no2)c2cc(F)ccc21` as the compound, how does the growth read?
**A.** 93.6% (inactive)

**Q.** For `O=C1C=C(OCC=C(Cl)Cl)C(=O)c2ccccc21`, which growth is on record?
**A.** 101% (inactive)

**Q.** For `Cc1cc(C)nc(SC2=C(Nc3cccc(Cl)c3)C(=O)N(Cc3ccccc3)C2=O)n1`, which growth is on record?
**A.** 88.8% [30 µM] (inactive)

**Q.** How did the growth turn out when `O=c1cc(CSc2nnc(-c3ccc(F)cc3)o2)c2ccc3ccccc3c2o1` was run?
**A.** 100% (inactive)

**Q.** Which growth does the source give for `CCCn1c(=O)[nH]c(N)c([C@H]2c3ccccc3Oc3[nH]c(=O)n(CCC)c(=O)c32)c1=O` here?
**A.** 85.4% (inactive)

**Q.** How did the growth turn out when `O=C(CCN1C(=O)/C(=C/c2ccc(Cl)cc2)SC1=S)NCCCN1CCOCC1` was run?
**A.** 104% (inactive)

**Q.** How did the growth turn out when `Cc1nc2ccccc2n1C(=O)C[C@@H]1NC(=S)NC1=O` was run?
**A.** 96% (inactive)

**Q.** With `O=C(N=Nc1c(O)[nH]c2ccc(Br)cc12)c1cc(-c2ccccc2)on1` as the compound, how does the growth read?
**A.** 108% (inactive)

**Q.** Which growth does the source give for `C=C(C)C(=O)Nc1ccc(NC(C)C)cc1` here?
**A.** 150% (inactive)

**Q.** For `CC(O)CN1CC(O)=C(c2nc3ccccc3s2)C1=N` (stereo not given), which growth is on record?
**A.** 111% (inactive)

**Q.** `O=c1c2c3c(sc2nc(N/N=C/c2cn(-c4ccccc4)nc2-c2ccc(Cl)cc2)n1Cc1ccccc1)CCCC3` was tested. Which growth did it give?
**A.** 111% (inactive)

**Q.** With `COc1cccc(-c2nn(C(C)(C)C)cc2-c2ccnc(NCCCNS(=O)(=O)c3ccc(C)cc3)c2)c1` as the compound, how does the growth read?
**A.** 106% (inactive)

**Q.** With `CSc1nc(Nc2cccc(NC(=O)CCl)c2)c(C#N)c(-c2cccc([N+](=O)[O-])c2)n1` as the compound, how does the growth read?
**A.** 97.4% (inactive)

**Q.** How did the growth turn out when `CSc1nc(Nc2cccc(NC(=O)/C(C#N)=C/c3c(Cl)cccc3Cl)c2)c(C#N)c(-c2cccc([N+](=O)[O-])c2)n1` was run?
**A.** 85.5% (inactive)

**Q.** With `COc1ccc(-c2nc3ccc(-c4nc5ccc(N6CCN(c7ccccc7)CC6)cc5[nH]4)cc3[nH]2)cc1OC` as the compound, how does the growth read?
**A.** -2.95% (active)

**Q.** `COc1ccc(CCNc2nc3c(c(=O)n(Cc4ccc(Br)cc4)c(=O)n3C)n2C)cc1OC` was tested. Which growth did it give?
**A.** 93.8% (inactive)

**Q.** How did the growth turn out when `C=CCSSc1ncnc2c1ncn2C1OC(CO)C(O)C1O` (stereo not given) was run?
**A.** 33.6% (inactive)

**Q.** `Cc1ccc(NC(=O)C2CCC(CN3CCN(C)CC3)CC2)cc1Nc1nccc(-c2cccnc2)n1` (stereo not given) was tested. Which growth did it give?
**A.** 95.9% (inactive)

**Q.** `COc1cc(/C=C/c2cc(O)c3cc(C(C)=O)c(=O)oc3c2)cc2c1O[C@]1(C)CC[C@@H](O)C(C)(C)[C@H]1C2` was tested. Which growth did it give?
**A.** 67.6% (inactive)

**Q.** `C=CC(=O)Nc1cccc(Nc2nc(SC)nc(-c3cccc([N+](=O)[O-])c3)c2C#N)c1` was tested. Which growth did it give?
**A.** 74% (inactive)

**Q.** For `N#C/C(=C\c1ccc(-c2cc(C(F)(F)F)ccc2Cl)o1)c1nc(-c2ccco2)cs1`, which growth is on record?
**A.** 103% (inactive)

**Q.** For `COCCNc1ccc2c3c(cccc13)C(=O)N(CCN(C)C)C2=O`, which growth is on record?
**A.** 23.1% (inactive)

From PubChem BioAssay (NCI)
